PubChem BioAssay AID504332 (National Center for Advancing Translational Sciences (NCATS), 2011)
Out of some 350,000 compounds screened, about 31,000 (8.9%) were called active. About 15% were inconclusive and are not listed. The entries come from a sample that favours actives as a whole. Where a call stands in place of a potency, no number is given. Unmarked numbers belong to inactive results. Calls follow the shape of the dose curve; as a rule, active = well fitted inhibition curve with a large enough effect; inconclusive = small, poorly fitted or top-dose-only effect; inactive = no such curve, though single readings can be large or run the other way.

These compounds were tested against Histone-lysine N-methyltransferase EHMT2 (Homo sapiens) (UniProt Q96KQ7) (assay: qHTS Assay for Inhibitors of Histone Lysine Methyltransferase G9a). Conditions: G9a H3K9 monomethylation, AlphaScreen, 2 h; series mostly up to 59 µM.
How it was run: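 Readings reflect AlphaScreen signal from monomethyl-H3K9 antibody detection. HMT at 20 nM; substrate b-H3K9 500 nM; cofactor SAM 20 uM; 2 h RT reaction; compounds tested as titrations in qHTS with 15 min preincubation.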
Also: nearly all actives have a fitted effect of over 75% in size.
Potency is read from the fitted curve at half-maximal effect.

Sequence of Histone-lysine N-methyltransferase EHMT2 (Homo sapiens) (Q96KQ7 913-1193 limits assumed): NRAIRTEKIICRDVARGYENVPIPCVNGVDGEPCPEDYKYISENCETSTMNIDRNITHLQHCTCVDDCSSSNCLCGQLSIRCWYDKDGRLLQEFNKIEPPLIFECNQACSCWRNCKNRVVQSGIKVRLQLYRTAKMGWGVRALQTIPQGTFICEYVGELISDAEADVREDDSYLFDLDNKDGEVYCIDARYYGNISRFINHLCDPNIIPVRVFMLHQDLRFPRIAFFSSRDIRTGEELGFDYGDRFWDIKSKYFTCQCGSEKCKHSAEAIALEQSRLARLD

| SMILES | Potency | activity, negative = inhibition |
| --- | --- | --- |
| O=[N+]([O-])c1cccc(S(=O)(=O)N2CCCCCC2)c1 | inactive |  |
| O=S1(=O)CC/C(=N\Nc2ccc(F)cc2)c2ccsc21 | 10 µM (active) |  |
| CCOC(=O)c1cc2c(n(-c3ccc(C)cc3)c1=O)CCCC2=O | 17.8 µM (active) |  |
| COc1cc(C2C(C(=O)c3ccco3)=C(O)C(=O)N2c2cc(C)on2)ccc1OCc1ccccc1 (configuration not stated) | inactive |  |
| CCOC(=O)C1CN(S(=O)(=O)c2ccc(OC)cc2)c2cc(Cl)ccc2O1 (configuration not stated) | inactive |  |
| CCC1CN(S(=O)(=O)c2cc(-c3cc(C)no3)ccc2C)c2cc(C)ccc2O1 (configuration not stated) | inactive |  |
| O=C(Cc1ccccc1Cl)N1CCOCC1 | inactive |  |
| CN(C(=O)COc1ncnc2c1cnn2-c1ccccc1)C1CCCCC1 |  | 25.1% [at 0.0925 µM] |
| Cc1ccccc1CN1CCC(CNC(=O)c2cc3ccc4cccnc4c3[nH]2)CC1 | inactive |  |
| Cc1ccc(C(=O)NNC(=O)c2ccc3c(c2)OCCO3)cc1 |  | 8.51% [at 2.33 µM] |
| CCOc1ccccc1OCC(=O)Nc1ccccc1C(=O)NC1CC1 | inactive |  |
| Cc1cccc(NC(=O)CN2CCN(C(=O)C3CCN(C(=O)/C=C/c4ccccc4)CC3)CC2)c1C |  | 14.7% [at 2.33 µM] |
| CS(=O)(=O)N1CCc2nc(-c3ccccc3)sc2C1 | inactive |  |
| Cc1ccc(S(=O)(=O)N2CCOCC2)cc1C(=O)Nc1ccccc1N1CCCC1 |  | 11% [at 0.501 µM] |
| CC(=O)NC12CC3CC(C1)CC(C(=O)N1CCN(C(=O)c4ccco4)CC1)(C3)C2 | inactive |  |
| COc1ccccc1CSc1nc2ccccc2[nH]1 | inactive |  |
| CCCN(CCC)C(=S)Nc1cc(C(=O)OC)ccc1C(=O)OC | inactive |  |
| CCC(CC)c1nnc(NC(=O)c2nn(C)c(=O)c3ccccc23)s1 | inactive |  |
| Cc1cc2c(cc1C)[n+](C)cn2CC(O)COCC1CC=CCC1 (configuration not stated) | 39.8 µM (active) |  |
| CC1=C(C(=O)Nc2cc(C)ccn2)C(c2cnn(C)c2)C2=C(CC(c3ccccc3)CC2=O)N1 (configuration not stated) | inactive |  |
| Cc1ccn2c(Nc3ccc4c(c3)OCCO4)c(-c3ccc(C)s3)nc2c1 | inactive |  |
| COc1cccc(NCCC(=O)c2cccc([N+](=O)[O-])c2)c1 | 35.5 µM (active) |  |
| CC(NC(=O)c1ccccc1F)c1cccc2ccccc12 (configuration not stated) |  | 0% [at 2.33 µM] |
| Cc1ccc(CN2C(=O)SC(Nc3ccccc3)C2=O)cc1 (configuration not stated) | inactive |  |

| SMILES | Potency | activity, negative = inhibition |
| --- | --- | --- |
| Cc1nonc1C1CCCN1C(=O)c1cc(COc2cccc(C(F)(F)F)c2)on1 (configuration not stated) |  | 24.4% [at 102 µM] |
| Cc1nn(-c2nc(-c3ccccc3)cc(C(F)(F)F)n2)c(C)c1Cl | inactive |  |
| Cc1ccc(C(C(=O)NCc2ccco2)N(CC2CCCO2)C(=O)Cn2nnc3ccccc32)cc1 (configuration not stated) | inactive |  |
| CCC(=O)N1CCc2cc(S(=O)(=O)NC(CC(C)C)C(=O)NCCc3cccc(C)c3)ccc21 (configuration not stated) | inactive |  |
| CN1CCN(NC(=O)Nc2ccc(Br)cc2)CC1 | inactive |  |
| CSc1ncc(Cl)c(C(=O)Nc2ccc(S(=O)(=O)N3CCCC(C)C3)cc2)n1 (configuration not stated) | inactive |  |
| O=C(COc1ccccc1F)Nc1ccc(C(=O)OCc2cc(=O)n3nc(C4CC4)sc3n2)cc1 | inactive |  |
| CCCn1c(=O)c2[nH]c(C3CCCC3)nc2n(CCC)c1=O | inactive |  |
| COc1ccc(CCN2C(=O)N(c3cccc(OC)c3)C(=O)C2CC(=O)Nc2ccccc2)cc1 (configuration not stated) | inactive |  |
| COCCCNCC(=O)Nc1sc(C)c(C)c1C(=O)OC | 1 µM (active) |  |
| CSc1ncc(C(=O)NCc2ccccc2Cl)c(C(F)(F)F)n1 | inactive |  |
| Cc1ccc(C)c(NC(=O)c2ccc3nccnc3c2)c1 |  | 1.62% [at 102 µM] |
| CCc1ccc(Nc2nn3c(=O)c4cc5c(cc4nc3s2)OCO5)cc1 | inactive |  |
| COc1ccc([C@H]2CC(=O)C=C(c3ccc(CO)cc3)C2)cc1 |  | 11.2% [at 0.501 µM] |
| O=C(CN1CCN(c2ccc(O)cc2)CC1)NC1CCCc2ccccc21 (configuration not stated) | 25.1 µM (active) |  |
| CC(C)C(NC(=O)c1c(F)cccc1F)C(=O)NCc1ccncc1 (configuration not stated) |  | -32.8% [at 102 µM] |
| O=C(CN1CCN(c2ccc(O)cc2)CC1)Nc1ccc(-c2ccccc2)cc1 | 11.2 µM (active) |  |
| Brc1ccc2c(c1)NC(c1cccnc1)=NC(c1ccccc1)=N2 | inactive |  |
| Cc1cccc(-c2nnc(SCC(=O)N3CCCc4ccccc43)o2)c1 | inactive |  |
| CCOC(=O)c1ccc(NC(=O)CC2C(=O)N(c3cccc(OC)c3)C(=O)N2C2CCCCC2)cc1 (configuration not stated) | inactive |  |
| O=C(Nc1cc2ccccc2oc1=O)C1CCCCC1 | inactive |  |
| CN(C)C(=O)N=NC(=O)N(C)C | 2.24 µM (active) |  |
| COc1ccccc1C(=O)N(Cc1ccc(C)o1)C1CCS(=O)(=O)C1 (configuration not stated) |  | 76.1% [at 102 µM] |
